Nrf2 inh = Nrf2 pathway inhibition; A549 ARE-Fluc reporter, luciferase luminescence, 18-24 h; AID 504444; Potency, µM (titrated, usually from 46 µM), most hits filed as inhibitors; 2.1% of 360,000 active; also: nearly all actives have a fitted effect of over 60% in size
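A549 ARE_Fluc cells (5000/well, 5% FBS OPTI-MEM) pre-incubated 2 h, then treated with compounds 18-24 h at 37C/5% CO2 in concentration-response. CellTiter-Fluor viability read first; BugLite luciferase luminescence after 15 min at room temperature gives Nrf2 activity.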
Nrf2 ARE act = activates Nrf2 signaling. AREc32 ARE-luciferase reporter (MCF7-derived line), luminescence, 24 h. Potency, µM (titrated, usually from 46.1 µM), hits mostly activators. 0.31% of 410,000 active; also: nearly all actives have a fitted effect of over 65% in size
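AREc32_Fluc, 1000 cells/well, OPTI-MEM + 5% FBS, o/n 37 deg C 5% CO2; 23 nL cpd by pin tool, 24 hr; Steady-Glo 30 min RT, luminescence.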
A549 viability = counter-screen for Nrf2 inhibitors: cytotoxicity in A549 cells. 0.16% of 390,000 active. A549 ARE-Fluc cells, CellTiter-Fluor viability, 18-24 h. Potency, µM (top dose mostly 46 µM), hits mostly inhibitors. AID 504648
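A549 ARE_Fluc cells in 5% FBS OPTI-MEM were exposed to compounds in concentration-response for 18-24 h at 37 deg C. Viability was read by CellTiter-Fluor fluorescence (Ex 405/Em 525) after 30 min, before the luciferase read.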
IL2 activator = activators of IL-2 | IL-2 activation reporter assay, cell-based qHTS; stimulated with anti-CD3/CD4/CD28 beads; in transgenic mouse T cells | activation, % (series mostly up to about 46 µM) | 0.065% of 360,000 active | AID 652025; in the data active = activation above about 50%; inconclusive = mostly about 30% to 49%
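Using fluorescent plate cytometry, EGFP and DsRed are detected in transgenic mouse T cells stimulated 18 h at 37 degrees C with antibody-coated beads after 60 min compound pretreatment.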
Large screens that a line does not name were inactive; ! = not confirmed by another sample. In the library only some 2.3% were active in any assay of this set; here they are far more common. Unless noted, calls follow the shape of the dose curve; as a rule, active = well fitted curve in the direction sought with a large enough effect; inconclusive = small, poorly fitted or top-dose-only effect, or another doubt; inactive = no such curve, though single readings can be large; an effect the other way counts as inactive or inconclusive.

CN(C)c1ccc(NC(=O)CCSc2nc(-c3ccco3)cc(C(F)(F)F)n2)cc1	Nrf2 inh inconclusive (no result: IL2 activator)
CN(C)S(=O)(=O)c1cccc(CSCc2cccc(S(=O)(=O)N(C)C)c2)c1	Nrf2 inh 6.5µM
COc1ccc(CNc2ncnc3cc(Cl)ccc23)cc1OC	Nrf2 inh 16µM
Cc1ccc(-c2csc(=Nc3cccnc3)n2CCCN2CCCC2=O)cc1C	Nrf2 inh inconclusive
Cc1ccc(NC(=O)c2ccco2)c(OCc2cc(=O)n3cc(C)sc3n2)c1	none (no result: Nrf2 inh, IL2 activator)
COc1ccc(-c2nc(Cn3c(SCc4cccc(C(F)(F)F)c4)nc4cccnc43)c(C)o2)cc1OC	Nrf2 inh 23.1µM (no result: IL2 activator)
COc1cccc(-c2nc(C(=O)NCC3CCCO3)cc3c2[nH]c2ccccc23)c1 (configuration not stated)	Nrf2 inh 20.6µM
O=C(Nc1nc2c(s1)CCCC2)c1cccc(S(=O)(=O)N2CCCc3ccccc32)c1	Nrf2 inh 21µM
CSc1ccc(CN2CCN(C(=O)CC(C)C)CC2)cc1	Nrf2 inh 26µM
Cc1c(Cl)cccc1NC(=O)c1ccc2c(c1)nnn2C1CCCC1	none (no result: IL2 activator)
Cc1ccc(CNC(=O)CCCCCn2c(=O)c3sccc3n(CC(=O)C(C)(C)C)c2=O)cc1	none (no result: IL2 activator)
COc1ccccc1CNC(=O)CSC1=Nc2ccccc2N=C(c2ccc(F)cc2)C1	none (no result: Nrf2 inh, IL2 activator)
CS(=O)(=O)N1CCC(Oc2cccc(C(=O)NCCCC3CCCC3)c2)CC1	Nrf2 inh 26µM
Cc1ccc(C(C)C)c2oc(=O)cc(-c3ccc(-c4ccc(C(F)(F)F)cc4)cc3)c12	Nrf2 inh inconclusive
COc1cccc(C2=Nn3c(nnc3-c3ccccc3C)SC2)c1	Nrf2 inh inconclusive (no result: Nrf2 ARE act, IL2 activator)
CCCCOc1cccc(C(=O)Nc2cccc(-c3nc4ncccc4o3)c2C)c1	Nrf2 inh 16µM (no result: IL2 activator)
COCCn1c(N)c(C(=O)NCC2CCCO2)c2nc3ccccc3nc21 (configuration not stated)	Nrf2 inh inconclusive, A549 viability inconclusive
COc1ccc(-n2c(=O)c3c4c(sc3n(Cc3ccc(F)cc3)c2=O)CCCC4)c(OC)c1	none (no result: IL2 activator)
CC(C)(C)c1ccccc1Nc1nc(C#N)nc(NC2CCCC2)n1	Nrf2 inh inconclusive (no result: Nrf2 ARE act, IL2 activator)
Cc1ccc(NC(=O)c2ncn(-c3ccccc3)n2)cc1Cl	Nrf2 inh inconclusive (no result: IL2 activator)
CC(=O)c1ccc(OCCNS(=O)(=O)c2ccc(-n3cnnn3)c(C)c2)cc1	Nrf2 inh 5.8µM
Cc1ccc(CN(C)C(=O)C2CCN(C(=O)Nc3ccccc3)CC2)o1	none
O=C(OCc1nc2ccccc2s1)c1ccc(Br)s1	Nrf2 ARE act 11µM, A549 viability inconclusive (no result: Nrf2 inh)
O=S1(=O)N=C(Oc2ccccc2Cl)c2ccccc21	none (no result: Nrf2 ARE act, IL2 activator)
Cc1nc(S(=O)(=O)NC2CCCCC2)c(C#N)c(C)c1Cl	Nrf2 ARE act 12.6µM
CCC1=C(OC(=O)N(CC)CC)N2C(=O)OC(=NCC(=O)OC)[C@]2(C)[C@H]2C1=CC[C@H]1C(=O)NC(=O)[C@H]12	none
COc1cccc(/C=C2\SC(=S)N(C(C)C(=O)NC3C=CS(=O)(=O)C3)C2=O)c1 (configuration not stated)	Nrf2 ARE act 18µM
O=S(=O)(NCCc1cn2ccccc2n1)c1ccc(-c2ccccc2)cc1	Nrf2 inh 20.6µM
COc1ccc(NC(=O)c2cc(-c3cccs3)on2)c(OC)c1	Nrf2 ARE act 1.3µM
N#Cc1ccc(S(=O)(=O)N2CCC(C(=O)N3CCN(Cc4ccc5c(c4)OCO5)CC3)CC2)cc1	Nrf2 inh 18µM
CCOC(=O)c1c(C)[nH]c(C(=O)C(C)Cl)c1C (configuration not stated)	Nrf2 ARE act 18µM
Oc1ccc(CN2CCCCC2)c2cccnc12	Nrf2 inh inconclusive, A549 viability inconclusive
COCCn1c(SCC(=O)Nc2cccc(C)c2C)nc2c(oc3ccccc32)c1=O	A549 viability inconclusive (no result: IL2 activator)
Cc1ccccc1Nc1c(-c2ccco2)nc2c(C)cccn12	none (no result: IL2 activator)
Cc1ccc(C2CN=NC23CCc2ccccc2C3=O)cc1 (configuration not stated)	Nrf2 inh inconclusive
O=c1oc2ccc3ccccc3c2cc1-c1nnc(Nc2ccc(Cl)cc2Cl)s1	none (no result: IL2 activator)
Cc1ccc(Cl)cc1N1CCN(C(=O)CCS(=O)(=O)c2ccc3c(c2)NC(=O)CO3)CC1	Nrf2 inh 16µM
Cc1ccc(-c2cc(C(=O)Nc3ccc(SC(F)F)cc3)no2)cc1F	none (no result: IL2 activator)
CCOC(=O)c1ccc(NC(=O)CCc2nc(-c3ccc(C)cc3)no2)cc1	Nrf2 inh 15µM
CCn1c(-c2ccc(C)cc2)nn(CC(=O)NCCc2ccccc2)c1=S	Nrf2 inh 23µM, A549 viability inconclusive
Cc1cc(Sc2nnc(N)s2)c2ccccc2n1	Nrf2 inh inconclusive
Cc1cc(C)cc(OCC(=O)N/N=C/c2ccc([N+](=O)[O-])o2)c1	Nrf2 inh 21µM, A549 viability inconclusive
COc1ccccc1CC(=O)Nc1cc(OC)c(NC(=O)c2ccccc2)cc1OC	Nrf2 inh 15µM
CCC(C)(C)C1CCc2[nH]nc(C(=O)NCCN3CCOCC3)c2C1 (configuration not stated)	none
C[C@H](CO)N1C[C@H](C)[C@@H](CN(C)Cc2ccc(Cl)c(Cl)c2)Oc2c(NC(=O)C3CC3)cccc2C1=O	Nrf2 inh inconclusive, A549 viability inconclusive
CCOC(=O)c1ccc(N2C(=O)c3n[nH]c(-c4ccco4)c3C2c2ccc(OC)cc2OC)cc1 (configuration not stated)	Nrf2 inh inconclusive (no result: IL2 activator)
Clc1ccccc1-c1nc(-c2ccncc2)no1	Nrf2 inh inconclusive, Nrf2 ARE act 11µM
COc1ccc(C(CNc2ncnc3sccc23)N(C)C)cc1OC (configuration not stated)	none
O=C(c1ccc2nsnc2c1)N1CCN(c2ccc([N+](=O)[O-])cc2)CC1	Nrf2 inh 23.1µM
CCOc1ccc(C(=O)Nc2ccc3nc(Nc4cccc(C(F)(F)F)c4)cc(C)c3c2)cc1OCC	none (no result: IL2 activator)
N#CC1=C(N)C(C#N)(C#N)[C@H](c2cccnc2)[C@H]2CN(C(=O)OCc3ccccc3)CC=C12	Nrf2 inh inconclusive
CSc1ccc(-c2cc(=O)c3ccccc3o2)cc1	Nrf2 inh inconclusive, Nrf2 ARE act 2.82µM
CC1=NN(c2ccccc2)C(=O)C1C(=O)c1ccc(Cl)cc1 (configuration not stated)	Nrf2 inh 18µM, A549 viability inconclusive
CCCN(CCC)c1nc(-c2ccccc2F)nc2ccccc12	none (no result: IL2 activator)
Cn1cc(P(=O)(c2ccccc2)c2ccccc2)c2ccccc21	none (no result: Nrf2 ARE act, IL2 activator)
COc1ccc(C2(c3ccc(OC(C)=O)cc3OC(C)=O)CC(c3ccccc3)NC(=S)N2)cc1 (configuration not stated)	Nrf2 inh 21µM, A549 viability inconclusive

High-throughput results deposited in PubChem BioAssay by National Center for Advancing Translational Sciences (NCATS).
